# Shown are actives, neighbours in structure and some others; about 2.2% of the full set was active somewhere.
# GC-A act – GC-A (human) enzyme activation. P16066. HEK293 GC-A cells, cGMP TR-FRET, EC30 ANP; 0% at EC30 ANP, 100% saturating ANP. activation, % at 10 µM. 0.14% of 370,000 active; in the data active = activation above about 40%
# NPR2 activator – GC-B (human) receptor activation; activation, % at 10 µM; HEK293-GC-B cells, CNP EC30, cGMP TR-FRET; 0% at EC30 CNP, 100% saturating CNP; 0.11% of 370,000 active; AID 1920062; P20594;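 active = activation at 10 µM reaching about 35% in either raw or pattern-adjusted values, limit read from the data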
# ADAM17 inh – ADAM17 inhibition, QFRET primary screen | recombinant ADAM17, EDANS/DABCYL FRET peptide cleavage | 0.83% of 370,000 active | inhibition, % at 6.95 µM | P78536;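 active = inhibition above the mean of compounds lying between control limits plus 3 SD, set per campaign, cut at about 8.5% in these data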
# ADAM10 inh – ADAM10 inhibition, QFRET primary screen; AID 720582; 0.62% of 370,000 active; recombinant ADAM10, EDANS/DABCYL FRET peptide cleavage, 3 h; inhibition, % at 7 µM;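 active = inhibition above a per-campaign cutoff equal to the mean of compounds falling between control-based bounds plus 3 SD, cut at about 20% in these data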
# KLK7 zymogen act – activators of human kallikrein-7 zymogen; purified proKLK7, EDANS-DABCYL substrate fluorescence; 100% is mature enzyme control, 0% vehicle; activation, % at 7 µM; 0.9% of 370,000 active;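 active = activation above the mean of all tested compounds plus 3 SD, computed per campaign excluding outliers beyond control limits, cut at about 13% in these data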
# KLK7 act conf – proKLK7 activation, confirmation | activation, % at 7 µM | shares compounds with KLK7 zymogen act | 68% of 3,200 active | purified proKLK7, EDANS-DABCYL substrate fluorescence; scaled: vehicle 0, mature enzyme 100 | AID 686949;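 active = activation, as change over the incubation, above the mean of all tested compounds plus 3 SD, cut at about 13% in these data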
# EDANS-DABCYL int – optically interferes with EDANS-DABCYL signal, flagging KLK7 hits; shares compounds with KLK7 zymogen act; EDANS-DABCYL substrate fluorescence interference, no enzyme, 4 h; solvent 0%, active enzyme control 100%; activation, % at 7 µM; 80% of 3,200 active;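 active = activation above the all-compound mean plus 3 SD, ignoring values outside control-based bounds, cut at about 4.8% in these data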;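 also: value is the 4 h activation minus the activation read at time zero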
# K7 EDANS ctr – counter-screen for kallikrein-7 activators: EDANS-DABCYL interference, dose response; shares compounds with KLK7 zymogen act; EDANS-DABCYL peptide fluorescence interference, no enzyme; EC50, µM; 20% of 250 active;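 active = compounds that raise the fluorescence signal in this interference counterscreen, with EC50 at or below 10 µM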;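 also: intact quenched peptide substrate alone read at 355 nm excitation and 520 nm emission; signal is fluorescence gain from T0 to T4 after four hours at room temperature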
# A number is an active result; 0 = inactive; - = no result shown.
SMILES,GC-A act,NPR2 activator,ADAM17 inh,ADAM10 inh,KLK7 zymogen act,KLK7 act conf,EDANS-DABCYL int,others
CC(=O)Oc1c(-c2ccco2)oc2ccccc2c1=O,0,0,0,0,13.9,21.4,18.8,
Cc1cc(-c2nc3cccnc3s2)ccc1NS(=O)(=O)c1cccs1,0,0,0,0,71,66,57,
O=C(c1cccs1)N1CCc2c([nH]c3ccccc23)C1c1ccccn1 (stereo not given),0,0,0,0,0,-,-,
CC(C)C(NS(=O)(=O)c1ccc2c3c(cccc13)C(=O)N2)C(=O)O (stereo not given),0,0,0,0,25,23,33,
COc1ccc(OC)c(/C=C/C(=O)NCCc2nc3ccccc3[nH]2)c1,0,0,0,0,49,37,0,K7 EDANS ctr=0
COc1cc2c(cc1OC)C(Cc1ccc(O)cc1)NCC2 (stereo not given),0,0,0,0,0,-,-,
CCn1ncc(-c2ccnc3cc(C(=O)O)nn23)c1C,0,0,0,0,13,39,44,
COc1ccc(OCC(C)CN2CCC(C(O)(c3ccccc3)c3ccccc3)CC2)cc1 (stereo not given),0,0,0,0,0,-,-,
CCCCCCCC/C=C\CCCCCCCC(=O)NCCO,0,0,0,0,0,-,-,
CN(c1ccccc1)S(=O)(=O)c1cccc(NC(=O)C2=NN(c3ccccc3)C(=O)CC2)c1,0,0,0,0,53,0,8.6,
CNS(=O)(=O)c1cc(S(=O)(=O)NC)c2cccc3c2c1NC3=O,0,0,0,0,21,21,21,
C[C@@H]1CN(c2ccc(N3CCN(C(=O)OC(C)(C)C)C[C@H]3C)cc2C#N)CCN1Cc1ccccc1,0,0,0,0,0,-,-,
Cc1nn(CCC(=O)NNC(=O)Nc2ccccc2F)c(C)c1[N+](=O)[O-],0,0,0,0,0,-,-,
COc1cccc(NC(=O)Nc2nc3ncccn3c2-c2ccc(C)cc2)c1,0,0,0,0,0,-,-,
CC(=O)N1CCC2(CC1)CC(=O)c1cc(OCC(=O)N3CCCC3)ccc1O2,0,0,0,0,40,53,55,
COc1ccc(-c2nnc(SCc3c(F)cccc3F)n2N)cc1,0,0,0,0,0,-,-,
COc1cc2c(cc1OC)CN(Cc1nc3ccsc3c(=O)[nH]1)CC2,0,0,0,0,31,0,13,
Nc1cccc2c1C(=O)N(C(=O)c1ccco1)C2=O,0,0,0,0,32,154,178,
CCOC(=O)C1CCN(C(=O)C(Cc2ccc3c(c2)OCO3)NC(C)=O)CC1 (stereo not given),0,0,0,0,0,-,-,
CCOC(=O)COc1ccc2c(c1)C(=O)CC1(CCN(C(C)=O)CC1)O2,0,0,0,0,22,26,43,
CCC(CO)Nc1cccc2c1S(=O)(=O)N(Cc1cn(Cc3ccc(F)cc3)nn1)Cc1ccccc1O2 (stereo not given),0,0,0,0,0,-,-,
CCN(C)c1ccc(/C=N\n2nnnc2N)cc1,-,-,0,0,13,46,43,
CC(=O)c1ccc(NCCCN2CCC(C(O)(c3ccccc3)c3ccccc3)CC2)cc1,0,0,0,0,0,-,-,
Cc1oc2c(CN3CCC(C)CC3)c(O)ccc2c(=O)c1-c1ccccc1,0,0,0,0,37,40,45,
CC1CCC2(CC1)CCN(CCCOC(=O)Nc1cccc(C(F)(F)F)c1)C2=O (stereo not given),0,0,0,0,0,-,-,
SMILES,GC-A act,NPR2 activator,ADAM17 inh,ADAM10 inh,KLK7 zymogen act,KLK7 act conf,EDANS-DABCYL int,others
CCCCCCC(=O)n1ccc2ccc(-c3ccc4ccn(Cc5ccc(OC)cc5)c4c3)cc21,0,0,0,0,0,-,-,
COc1ccccc1CNC(=O)NNC(=O)CCn1nc(C)c([N+](=O)[O-])c1C,0,0,0,0,0,-,-,
CCOC(=O)C1=Nc2cccc3c(O)ccc1c23,0,0,0,0,53.4,79.0,84.5,
CCNC(=O)N(C)[C@H]1C[C@H]2c3[nH]c4c(-c5cccc(C)c5)cccc4c3CCN2C[C@H]1[C@H](C)O,0,0,0,0,0,-,-,
O=S1(=O)CCN2C=C(Cl)C=C(Cl)C2=N1,0,0,0,0,25,33,29,
O=C(COC(=O)c1cc(Br)ccc1O)NNC(=O)c1ccc(Cl)cc1,0,0,0,0,17,20,19,
Cc1oc2c(cc(NS(=O)(=O)c3ccc4c5c(cccc35)C(=O)N4)c3ccccc32)c1C(=O)OC(C)C,0,0,0,0,24,57,53,
CCOc1ccc(CCN2C(=S)N([C@@H](Cc3ccccc3)CN3CCC[C@@H]3CN3C(=S)NC[C@@H]3Cc3ccc(O)cc3)C[C@@H]2CC(C)C)cc1,0,0,0,0,0,-,-,
CCOc1ccc2[nH]c(SCC(=O)OC)c([N+](=O)[O-])c2c1,0,0,0,0,13,19,16,
C=CCNc1nc(NCc2ccccc2)c(C#N)c2c1CN(C)CC2,0,0,0,0,14,20,15,K7 EDANS ctr=0
CCOC(=O)N1CCC(NC(=O)c2ccc3c(c2)N(CC)CCS3)CC1,0,0,0,0,27,0,5.2,
CN(C)c1cccc2c(S(=O)(=O)NC(=O)[C@H]3O[C@@H](n4cnc5c(N)ncnc54)[C@H](O)[C@@H]3O)cccc12,0,0,0,0,25,35,23,K7 EDANS ctr=8.8
COc1ccc(C2Nc3ccccc3C(=O)N2Cc2ccc(C)o2)cc1COc1c(C)cccc1C (stereo not given),0,0,0,0,-,-,-,
Cc1cccn2c(=O)c3cc(C(=O)NCc4cccnc4)c(=N)n(CC4CCCO4)c3nc12 (stereo not given),0,0,0,0,111,0,33,
Cc1onc(-c2ccc(Cl)cc2)c1-c1ccn(S(=O)(=O)c2cccc(Cl)c2)n1,0,0,0,0,0,-,-,
O=S(=O)(CC1NCCc2ccccc21)NCCc1ccccc1 (stereo not given),0,0,0,0,0,-,-,
COc1ccc(/C=N/NC(=O)c2ccn[nH]2)cc1CSc1ccccn1,0,0,0,0,0,-,-,
COc1ccc(S[C@]2(C(=O)N(C)C)CC(=O)N(C(=O)c3ccccc3)[C@@H]2c2ccc(OC)cc2)cc1,0,0,0,0,0,-,-,
Cc1ccc(O)c(C(=O)C=Cc2ccccc2)c1,0,0,0,0,13.3,34.1,34.4,

# Source: PubChem (several laboratories)
